Assay [1] is described as follows: compound effects on lung adenocarcinoma cell viability – A549, calcein-AM fluorescence, 48 h, basal, profiling panel (AID 1162). To be noted: higher = more signal.
A short description of assay [2]: compound effects on differentiated 3T3-L1 adipocyte viability – cell-based, 3T3-L1 adipocytes, calcein-AM fluorescence, 48 h, basal, profiling panel (AID 1163). To be noted: 3T3-L1 adipocytes viability, higher = more signal.
Assay [3] in a line: compound effects on hepatocellular carcinoma cell viability – HepG2, calcein-AM fluorescence, 48 h, basal, profiling panel (AID 1164). To be noted: higher = more signal.
Assay [4] is described as follows: compound effects on multiple myeloma cell viability – MM1S, calcein-AM fluorescence, 48 h, basal, profiling panel (AID 1165).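 Further: viability of MM1S multiple myeloma cells under basal unstimulated conditions.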 To be noted: higher = more signal.
Assay [5] in a line: calcein-AM signal in unstimulated myeloma cells – cell-based, calcein-AM fluorescence, 48 h, PK04 Diversity Set, profiling panel (AID 1166).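 Further: cells grown under basal conditions without added stimulus.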 To be noted: RPMI8226 myeloma viability, higher = more signal.
A short description of assay [6]: JC-1 mitochondrial signal, unstimulated HepG2 cells – cell-based, JC-1 fluorescence, 24 h, 100 nL compound, profiling panel (AID 1167). The conditions noted are these: HepG2 mitochondrial potential, higher = more signal.
Assay [7] can be described thus: JC-1 mitochondrial signal, unstimulated adipocytes – cell-based, JC-1 fluorescence, 3T3-L1 adipocytes, 24 h, 100 nL compound, profiling panel (AID 1168). To be noted: JC-1 mitochondrial fluorescence, higher = more signal, called active from +8 up or from −8 down.
A short description of assay [8]: JC-1 mitochondrial signal, unstimulated myeloma cells – cell-based, JC-1 fluorescence, RPMI8226, 24 h, 100 nL compound, profiling panel (AID 1169). To be noted: JC-1 mitochondrial potential fluorescence, higher = more signal.
Assay [9] is described as follows: JC-1 mitochondrial signal, unstimulated MM1S myeloma – cell-based, JC-1 fluorescence, 24 h, 100 nL compound, profiling panel (AID 1170). To be noted: MM1S mitochondrial potential, higher = more signal.
Assay [10] in a line: resazurin metabolic signal in A549 cells – cell-based, resazurin fluorescence, 24 h, PK04 Diversity Set, profiling panel (AID 1171). To be noted: A549 viability, higher = more signal, called active from +8 up or from −8 down. On the technique in general: The colour change of resazurin is a common sign of viable cells or microbes.

SMILES strings stand for the structures. Active and inactive are the calls of the source.
Further: test concentration not given here.

`C=C(CCCC)C(=O)CC[C@@H](OC(C)=O)c1ccc(OCCO)cc1`: the z-score in [1] is -0.0836; in assay [2], 0.997; in assay [3] it was -0.439; in [4], -1.97; in [5], -1.92; in assay [6] it was -0.338. The z-score in assay [7] is -0.362 (inactive); in [8], -0.793; in [9] it was -0.36; in [10], 0.325 (inactive).

As for `CN1C(=O)C2C(C1=O)C1C=C(CCCO)C2C(C2CC2)N1C` (stereo not given), the z-score in assay [1] is -0.0397; in [2], -0.333; in assay [3], 0.019; in [4], 0.828; in assay [5], 0.929; in assay [6], 1.18. In addition, the z-score in assay [7] was 0.693 (inactive); in assay [8], -0.786; in assay [9] it was -0.641; in [10], -1.61 (inactive).

As to `CCOC(=O)C1=CCC(c2cccn2C(=O)OC(C)(C)C)N(S(=O)(=O)c2ccc(C)cc2)C1` (stereo not given), the z-score is -0.982 in assay [1]; -0.838 in assay [2]; -0.168 in assay [3]; -3.2 in [4]; -3.67 in [5]; 2.22 in assay [6]. The z-score in [7] was 0.066 (inactive); in assay [8], -1.11; in assay [9] it was -2.93; in assay [10] it was -0.373 (inactive).

As to `Cc1ccc(N2C(=O)c3ccccc3[C@@H](C(=O)NCCN3CCOCC3)[C@@H]2c2ccc(CO)cc2)nc1`, the z-score was -0.619 in assay [1]; 0.112 in [2]; -0.45 in assay [3]; 0.128 in assay [4]; 0.0765 in assay [5]; -0.274 in assay [6]. The z-score is 0.111 (inactive) in assay [7], -0.171 in assay [8], 0.235 in [9] and 0.444 (inactive) in assay [10].

In the case of `CCOC(=O)C1=C[C@@H](C(C)(C)C)N(S(=O)(=O)c2ccc(C)cc2)[C@H]1c1ccc(OC)cc1`, the z-score in assay [1] was 0.279; in assay [2], -0.276; in assay [3], -0.778; in [4], -1.04; in [5] it was -1.23; in assay [6] it was 4.09. Moreover, the z-score in assay [7] was -0.305 (inactive); in [8] it was -0.589; in [9], -0.676; in assay [10] it was 2.62 (inactive).

`COCCCNC(=O)[C@@]1(c2ccc([N+](=O)[O-])cc2)CC(=O)N(C2CCCCC2)[C@@H]1c1ccc(CO)cc1I`: the z-score is 1.22 in [1]; 0.944 in assay [2]; 0.857 in [3]; -1.41 in assay [4]; -0.0154 in assay [5]; 2.88 in assay [6]. In addition, the z-score is 0.802 (inactive) in [7], 0.496 in assay [8], 0.106 in assay [9] and 1.38 (inactive) in [10].

As for `COc1ccc([Si](C)(C)[C@H]2[C@H](CCO)O[C@@]3(C(=O)N(Cc4ccccc4)c4ccc(NC(=O)[C@H](C)O)cc43)[C@@H]2C)cc1`, the z-score is -1.88 in assay [1]; -1.49 in assay [2]; -4.52 in assay [3]; -2.62 in assay [4]; -4.31 in assay [5]; -2.86 in assay [6]. Further, the z-score is 0.364 (inactive) in assay [7], -0.961 in [8], -2.39 in [9] and -3.18 (inactive) in assay [10].

As to `COc1ccc([Si](C)(C)[C@H]2[C@H](CC(=O)N(CCO)Cc3ccccc3)O[C@@]3(C(=O)N(c4ccccc4)c4ccccc43)[C@@H]2C)cc1`, the z-score was -3.41 in [1]; -1.38 in assay [2]; -4.61 in assay [3]; -2.69 in [4]; -4.38 in assay [5]; -2.35 in assay [6]. Also, the z-score in assay [7] is 0.938 (inactive); in [8] it was -1.11; in assay [9] it was -2.27; in assay [10] it was -3.43 (inactive).

With `C=CCOC(=O)[C@@H]1[C@H]2C(=O)O[C@H](c3ccccc3)[C@H](c3ccccc3)N2[C@H](c2ccc(OCCOC(=O)[C@@H]3C[C@@H]4C(=O)N[C@@H](CC(C)C)C(=O)N4[C@@H]3c3ccc(O)cc3)cc2)[C@@]12C(=O)Nc1ccc(I)cc12`, the z-score was -0.226 in assay [1]; 0.175 in assay [2]; -0.0024 in assay [3]; 0.26 in assay [4]; 1.31 in assay [5]; -1.61 in assay [6]. Also, the z-score in assay [7] is 0.872 (inactive); in assay [8], -0.575; in [9] it was -0.925; in [10], 0.595 (inactive).

Consider `C=CCOC(=O)[C@H]1[C@@H]2C(=O)O[C@@H](c3ccccc3)[C@@H](c3ccccc3)N2[C@@H](c2ccc(OCCOC(=O)[C@@H]3C[C@@H]4C(=O)N[C@@H](Cc5ccccc5)C(=O)N4[C@@H]3c3ccc(O)cc3)cc2)[C@]12C(=O)Nc1ccc(I)cc12`, for which the z-score in assay [1] was -1.29; in assay [2] it was -0.28; in [3], 0.561; in assay [4], -0.325; in [5], -0.561; in assay [6] it was -2.14. Moreover, the z-score in assay [7] is 0.687 (inactive); in [8] it was -0.398; in assay [9], -1.03; in assay [10] it was -0.454 (inactive).

With `C=CC[C@]12N=C(c3ccc(OCCCO)cc3)O[C@H]1c1ccccc1N(CCC)C2=O`, the z-score in assay [1] is -1.36; in [2], 0.538; in [3], -0.454; in assay [4], -2.03; in assay [5], -3.07; in [6], 0.788. Also, the z-score in assay [7] was 1.85 (inactive); in assay [8], -1.07; in assay [9], -0.207; in assay [10], 0.266 (inactive).
